We go through 40 compounds from PubChem BioAssay (Tox21).

Results filed as inconclusive are left out. Entries that show only a call come without a potency. Calls of active or inactive are those of the source. Calls come from the whole dose curve; as a rule, active = well fitted inhibition curve with a large enough effect in the signal ratio in the repeat runs (not every such curve was filed as active); inconclusive = weak or mixed curves, or effect the other way; inactive = no such curve, though single readings can be large or run the other way; the % refers to the signal ratio.
Potency is the fitted concentration of half-maximal effect.

Sequence of Bile acid receptor (Homo sapiens) (Q96RI1 whole entry, looked up): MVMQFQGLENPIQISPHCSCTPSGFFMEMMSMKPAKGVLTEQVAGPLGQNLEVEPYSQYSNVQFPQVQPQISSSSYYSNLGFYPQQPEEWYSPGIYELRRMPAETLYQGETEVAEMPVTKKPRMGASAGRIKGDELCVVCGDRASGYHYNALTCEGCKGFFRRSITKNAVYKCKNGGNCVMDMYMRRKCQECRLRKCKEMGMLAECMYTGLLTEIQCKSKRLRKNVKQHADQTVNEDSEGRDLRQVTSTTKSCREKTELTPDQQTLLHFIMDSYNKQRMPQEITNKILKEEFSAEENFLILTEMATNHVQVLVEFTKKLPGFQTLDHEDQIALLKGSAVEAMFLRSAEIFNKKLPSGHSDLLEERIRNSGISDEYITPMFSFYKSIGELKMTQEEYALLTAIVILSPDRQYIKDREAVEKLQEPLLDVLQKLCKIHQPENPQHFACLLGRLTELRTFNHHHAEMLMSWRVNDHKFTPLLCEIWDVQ

This experiment addresses Bile acid receptor (Homo sapiens) (UniProt Q96RI1). In words: qHTS assay to identify small molecule antagonists of the farnesoid-X-receptor (FXR) signaling pathway (AID 743217). The settings on record: HEK293T FXR-UAS-bla, beta-lactamase ratio, CDCA-stimulated, 16 h; series mostly up to 62.6 µM. From the text:
U.S. Tox21 Program National Center for Advancing Translational Sciences [NCATS] NIH Chemical Genomics Center [NCGC] U.S. Environmental Protection Agency [EPA] National Institutes of Environmental Health Sciences [NIEHS] National Toxicology Program [NTP] U.S. Food and Drug Administration [FDA] Tox21 Assay Overview: The farnesoid-X-receptor (FXR), a nuclear hormone receptor, is highly expressed in liver, intestine, kidney and adrenal cortex. Natural ligands of FXR are the bile acids (Cholic acid, Chenodeoxy cholic acid etc). FXR is an important regulator of diverse metabolic pathways, including the bile acid homeostasis, lipid and glucose metabolisms. FXR regulates the expression of target genes by binding either as a monomer or as a heterodimer with the retinoid X receptor (RXR). Numerous studies have reported that FXR exerts protective function during cholestasis, diabetes, liver regeneration, and cancer. To identify compounds that inhibit FXR signaling, GeneBLAzer FXR-UAS-bla HEK 293T cell line (Invitrogen, Carlsbad, CA) containing a beta-lactamase reporter gene under the control of a UAS response element was used to screen the Tox21 10K compound library.
Tox21 Assay Protocol Summary: FXR-bla cells were dispensed at 5000 cells/5uL/well in 1536-well black wall/clear bottom plates using a Multidrop Combi (Thermo Fisher Scientific, Waltham, MA) dispenser. After the assay plates were incubated at 37C and 5% CO2 for 5 h, 23 nL of compounds dissolved in DMSO, positive controls or DMSO only was transferred to the assay plate by a Pintool station (Kalypsys, San Diego, CA), followed by addition of 1 uL Chenodeoxycholic acid (50 uM, final concentration in the wells). The assay plates were incubated at 37C for 16 h. After 1 uL of LiveBLAzerTM B/G FRET substrate was added using a Bioraptr Flying Reagent Dispenser (FRD) workstation (Beckman Coulter, Indianapolis, IN), the plates were incubated at room temperature for 2 h, and fluorescence intensity was measured by an Envision plate reader (PerkinElmer, Shelton, CT).
For orientation: In qHTS, concentration-response curves come from the screen itself.
On to `S=c1nccc[nH]1`, for which the Potency entry is “inactive”.
For the compound `CC(=O)c1ccc(C(C)=O)cc1`, the Potency entry was “inactive”.
Consider `O=[N+]([O-])c1ccc(O)cc1C(F)(F)F`, for which the Potency result is “inactive”.
Consider `CC(N=C(NC#N)Nc1ccncc1)C(C)(C)C` (stereo not given), for which the Potency entry is “inactive”.
The same measure for `CCC(CC)(CC(=O)Nc1cccc(/C=C/c2nc(C3CCC3)cs2)c1)C(=O)O`: “inactive”; for `O=C1NC(=O)[C@@H]2CC=CC[C@H]12`: “inactive”; for `CC(CO)Oc1ccccc1` (stereo not given): “inactive”.
As for `Sc1nc2ccccc2s1`, the Potency result is “inactive”.
In the case of `Cc1ccc(C)cc1`, the Potency result was “inactive”.
Turning to `CCn1c2ccccc2c2cc([N+](=O)[O-])ccc21`, the Potency result was “inactive”.
Take `OC1CCC(C2CCCCC2)CC1` (stereo not given): the Potency result is “inactive”.
Under `O[C@@H]([C@H](O)[C@H](O)CBr)[C@H](O)CBr` stands “inactive”.
As to `Nc1nc(N)nc(-c2cc(Cl)ccc2Cl)n1`, the Potency entry is “inactive”.
For the compound `CCCCC(CC)COC(=O)CCCCC(=O)OCc1ccccc1` (stereo not given), the Potency entry is “inactive”.
The same measure for `CN(C)Cc1ccccc1O`: “inactive”; for `C[C@@H](O)[C@H](N)C(=O)O`: “inactive”.
Turning to `CCC(COC(=O)CCS)(COC(=O)CCS)COC(=O)CCS`, the Potency result was “inactive”.
Under `C=Cc1ccccc1C=C` stands “inactive”; under `Cc1ccc(C(=O)O)cc1`, “inactive”; under `CN1CCN(Cc2cc(-c3ccc4[nH]c(=O)oc4c3)co2)[C@@H](c2ccc(F)cc2)C1`, “inactive”.
Consider `CCCCCC/C=C\CCCCCCCC(=O)O`, for which the Potency entry was “inactive”.
For `Cc1ccc(C(C)C)cc2c(C)ccc1-2`, the Potency entry is “inactive”.
Turning to `O=C(O)Cc1ccccc1Nc1c(Cl)cccc1Cl`, the Potency result is “inactive”.
As for `COC(=O)C1=C(C)NC(C)=C(C(=O)OCCN2CCN(C(c3ccccc3)c3ccccc3)CC2)C1c1cccc([N+](=O)[O-])c1` (stereo not given), the Potency is 11.9 µM (active).
Consider `CCCCCCCC`, for which the Potency result is “inactive”.
Turning to `CCCCCCCCCCCCOC(=O)c1ccc(O)cc1`, the Potency is 44 µM (active).
As to `C=C(C)C(=O)OCCCCCCCCCC`, the Potency entry is “inactive”.
On to `CCCCCCOC(=O)C(C)CC` (stereo not given), for which the Potency entry was “inactive”.
Under `Cc1ccc(N/N=c2\c(=O)cc/c(=N\Nc3ccc(S(=O)(=O)O)cc3)c2=O)c(C)c1` stands “inactive”.
The same measure for `Cc1ccc(O)c(N)c1`: “inactive”; for `CCCc1ccc(OCC(=O)N2CCN(C(=O)COc3ccc(CCC)cc3OC)CC2)c(OC)c1`: “inactive”.
As to `COC(=O)c1ccccc1C`, the Potency result is “inactive”.
For the compound `CCOC(=O)NNc1ccc(N(CC)CC(C)O)nn1` (stereo not given), the Potency result is “inactive”.
`COc1cc2nc(N3CCN(C(=O)c4ccco4)CC3)nc(N)c2cc1OC`: the Potency entry was “inactive”.
Consider `COC(C)=O`, for which the Potency result was “inactive”.
For `CN(C)[C@@H](CCOc1cccc2ccccc12)c1ccccc1`, the Potency entry was “inactive”.
In the case of `O=C(/C=C/c1ccccc1)OC/C=C/c1ccccc1`, the Potency entry is “inactive”.
With `Cc1cccc(C(=O)O)c1O`, the Potency result is “inactive”.
For `FC(F)(F)c1cccc(Cl)c1`, the Potency entry was “inactive”.
The same measure for `Nc1ccc(C(=O)O)c(O)c1`: “inactive”.
